TSHR antagonist – blocks TSH signaling through the human TSH receptor. P16473. TSHR-expressing cells, TSH-stimulated cAMP HTRF, 2 h; hits give low values. activity change, negative = inhibition, % at 11.5 µM. 330,000 tested, 0.2% active. AID 504810;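 active = activity change below a set negative limit, meaning inhibition stronger than a set level, cut at about -70% in these data; inconclusive = activity change between two set negative limits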
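Read-out is FRET at 665 nm (cryptate excitation 337 nm) from a cryptate-tagged anti-cAMP antibody, competed by cell cAMP against cAMP-d2. Compounds are tested on freshly harvested TSHR cells challenged with 4nM TSH (EC80) for 2 hours at 37 deg C.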
Coupling enz – counter-screen for Giardia aldolase inhibitors: coupling enzyme system; coupling enzyme system counterscreen, AmpLite Red fluorescence; 290,000 tested, 0.67% active; activity change, negative = inhibition, % at 58.2 µM, hits read low; AID 2472; in the data active = activity change below about -30%
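Coupling enzymes only (glyceraldehyde-3-phosphate) + compound, at 57.5 uM final, 10 min RT; add substrate/coupling/AmpLite Red mix, 20 min RT; fluorescence ex 525/em 598 nm. Actives flag coupling-system interference.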
VP16 counter – Gal4-VP16 reporter inhibition counter-screen; Drosophila S2 Gal4-VP16 UAS-luciferase, luminescence, 20 h; Potency, µM (doses to about 53.6 µM), actives largely listed as inhibitors; 310,000 tested, 3.5% active; AID 2546;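 note: Gal4-VP16 expression switched on by copper sulfate through the metallothionein promoter; nearly all actives have a fitted effect of over 50% in size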
ELG1 repair inh – ELG1-dependent DNA repair inhibition | HEK293T ELG1-luciferase reporter, luminescence, 16 h; DNA damage induced by 5-fluorouridine | Potency, µM (doses to about 46.1 µM), usual class: inhibitors | 330,000 tested, 2.3% active | AID 504467; note: nearly all actives have a fitted effect of over 55% in size
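Reporter activity after DNA damage by 5-fluorouridine is monitored. Compound-treated cells incubate 16 hr at 37 °C, then ONE-Glo is added for 30 min before luminescence reading.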
RORg inh – blocks mouse ROR gamma transcriptional activity; P51450; Drosophila S2 Gal4-RORgamma UAS-luciferase reporter, 20 h; Potency, µM (highest dose often 53.6 µM), usual class: inhibitors; 310,000 tested, 5.4% active; note: nearly all actives have a fitted effect of over 60% in size
Target sequence (P51450 whole entry, looked up, the tested form may be a part): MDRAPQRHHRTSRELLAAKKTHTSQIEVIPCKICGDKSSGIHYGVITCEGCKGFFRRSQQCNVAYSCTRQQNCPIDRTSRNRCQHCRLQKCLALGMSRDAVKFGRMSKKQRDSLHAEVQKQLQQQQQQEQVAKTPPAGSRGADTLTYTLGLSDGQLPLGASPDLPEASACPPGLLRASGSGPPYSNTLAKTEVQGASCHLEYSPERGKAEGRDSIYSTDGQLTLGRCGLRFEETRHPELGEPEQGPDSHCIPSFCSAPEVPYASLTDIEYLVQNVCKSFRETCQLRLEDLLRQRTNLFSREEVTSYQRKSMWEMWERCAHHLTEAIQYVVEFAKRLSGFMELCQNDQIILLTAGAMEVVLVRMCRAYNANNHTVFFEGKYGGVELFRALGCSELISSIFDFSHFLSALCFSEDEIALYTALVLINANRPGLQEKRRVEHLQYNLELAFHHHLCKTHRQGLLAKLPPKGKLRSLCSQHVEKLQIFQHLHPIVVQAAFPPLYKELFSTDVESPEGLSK
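A Gal4/UAS one-hybrid system in insect cells: metallothionein-promoter Gal4–ROR gamma fusion plus Photinus luciferase reporter. Copper sulfate 700 uM final, 20 hr ambient incubation, luminescent detection after 10 min with reagent.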
A number is an active result; [ ] = dose if it differs, or a comment. Hits are enriched below; roughly 8% of the tested compounds scored in any of these assays. Unless noted, calls come from the whole dose curve; as a rule, active = well fitted curve in the direction sought with a large enough effect; inconclusive = small, poorly fitted or top-dose-only effect, or another doubt; inactive = no such curve, though single readings can be large; an effect the other way counts as inactive or inconclusive.

Screening CCOC(=O)c1nnc(-c2ccccc2)nc1Oc1ccc(Cl)cc1 returned TSHR antagonist inactive, Coupling enz inactive, VP16 counter 10µM, ELG1 repair inh inactive and RORg inh 20µM.
`CCN(Cc1cc(=O)n2ccsc2n1)Cc1nc2ccccc2c(=O)[nH]1` gave TSHR antagonist inactive, Coupling enz inactive, VP16 counter 10µM, ELG1 repair inh inactive and RORg inh 2.24µM.
`O=C(Nc1ccc(F)cc1)NC1CCCCC1` gave TSHR antagonist inactive, Coupling enz inactive, VP16 counter inactive, ELG1 repair inh inconclusive and RORg inh inactive.
For COc1ccc([C@H]2CC(=O)C=C(c3cccc(C#N)c3)C2)cc1 the results were TSHR antagonist inactive and ELG1 repair inh inconclusive.
C=CCSc1nnc(NC(=O)c2nc(SCC)ncc2Cl)s1 was read as TSHR antagonist inactive, Coupling enz inactive, VP16 counter inconclusive, ELG1 repair inh inactive and RORg inh 11µM.
`CC(=O)Nc1ccc(S(=O)(=O)Nc2ccc(Cc3ccncc3)cc2)cc1` gave TSHR antagonist inactive, Coupling enz inactive, VP16 counter 10µM, ELG1 repair inh inactive and RORg inh inconclusive.
For CCOc1ccc(-c2c(C(=O)N/N=C(\C)c3ccccc3OC)nnn2-c2nonc2N)cc1 the results were TSHR antagonist inactive, Coupling enz inactive, VP16 counter inactive, ELG1 repair inh inconclusive and RORg inh 5.6µM.
Screening CC(C)CC(=O)NC(=S)N(Cc1ccccc1)Cc1ccccc1 returned TSHR antagonist inactive, Coupling enz inactive, VP16 counter 6.31µM, ELG1 repair inh inactive and RORg inh 3.16µM.
COc1cccc2cc(-c3nnc(-c4ccccc4)o3)c(=O)oc12 was read as TSHR antagonist inactive, Coupling enz inactive, VP16 counter inconclusive, ELG1 repair inh inconclusive and RORg inh 1.3µM.
`COc1ccc(C)cc1NC(=O)CN1CCN(S(=O)(=O)c2ccc3ccccc3c2)CC1` gave TSHR antagonist inactive and ELG1 repair inh inactive.
COc1ccc(NC(=S)Nc2ncccc2C)cc1OC was read as TSHR antagonist inactive, Coupling enz inactive, VP16 counter inconclusive, ELG1 repair inh inconclusive and RORg inh 6.31µM.
COc1ccc(C2=CC(=O)C=CC2=O)cc1 was read as TSHR antagonist inactive, Coupling enz -36, VP16 counter inconclusive, ELG1 repair inh inactive and RORg inh inconclusive.
`Cc1c(C(=O)Nc2ccncc2)sc2nc(-c3ccccc3)cn12` gave TSHR antagonist inactive, Coupling enz inactive, VP16 counter inconclusive, ELG1 repair inh 13µM and RORg inh inactive.
`CN1C(=O)/C(=C/c2ccc(OCc3cccc(F)c3)cc2)NC1=S` gave TSHR antagonist inactive, Coupling enz inactive, VP16 counter inconclusive, ELG1 repair inh inactive and RORg inh 7.1µM.
`O=C(NC(=S)N1CCN(c2ccc(Cl)cc2[N+](=O)[O-])CC1)c1ccco1` gave TSHR antagonist inactive, Coupling enz inactive, VP16 counter 0.251µM, ELG1 repair inh inactive and RORg inh 0.282µM.
For COc1ccc(CCNC(=S)NCCc2ccc(OC)c(OC)c2)cc1OC the results were TSHR antagonist inactive, Coupling enz inactive, VP16 counter inactive, ELG1 repair inh inconclusive and RORg inh inactive.
`COc1ccc(NC(=O)CC2SC(N3CCOCC3)=NC2=O)cc1OC` (stereo not drawn) gave TSHR antagonist inactive and ELG1 repair inh inactive.
For CCOc1cccc(C(=O)Nc2ccc3oc(-c4cccnc4)nc3c2)c1 the results were TSHR antagonist inactive, Coupling enz inactive, VP16 counter inactive, ELG1 repair inh 18µM and RORg inh inactive.
For O=C1NC2(CCCC2)N=C1c1ccc(F)cc1 the results were TSHR antagonist inactive, Coupling enz inactive, VP16 counter inactive, ELG1 repair inh inactive and RORg inh inactive.
O=C(NCCS(=O)(=O)N1CCN(c2ccccc2F)CC1)c1ccc(Cl)cc1 was read as TSHR antagonist inactive and ELG1 repair inh inactive.
`CCN1C(=O)[C@H]2[C@H]3[C@H](O)[C@H](O)C/C(=N/OC/C=C(\C)CCC=C(C)C)[C@H]3CC[C@@H]2C1=O` gave Coupling enz inactive, VP16 counter inactive[10 µM] and RORg inh inactive[10 µM].
For Cc1cccc(C)c1OCCCCc1c(C)n[nH]c1C the results were Coupling enz inactive, VP16 counter inconclusive and RORg inh 17.8µM.

Screening data: PubChem BioAssay, National Center for Advancing Translational Sciences (NCATS)
